Measurements: PubChem BioAssay AID1159580 (chemical genetic matrix, 2015)
Several values for one entry are separate records, joined by “and”; a condition that tells them apart may be missing. Equal entries are not always repeated. Screen size: about 5,500 compounds; about 2,000 (36%) were called active. About 18% were inconclusive and are not listed. Cut-off read from the data, not from the text of the source: active = normalized growth mostly below about 0.91 (no sharp cut-off); inconclusive = no clear call, values can overlap the other calls; inactive = mostly above about 0.92. Some of the results follow.

Assay: chemical genetic growth profiling, strain panel (AID 1159580);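 note: tested at 20 µM; growth read once vehicle control cultures reached saturation at 30 °C; 1 = growth at the plate median or of vehicle wells; lower values mean less growth of the strain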
Conditions: S. cerevisiae deletion strains, growth OD

Measured: normalized growth

CC(CN(C)C)CN1c2ccccc2Sc2ccccc21 (configuration not stated)
active: locus YBR021W, strain FUR4, hits give low values 0.818 | locus YDR137W, strain rgp1, hits give low values 1.22 [resistant]
inactive: locus YAL013W, strain DEP1, hits give low values 0.993 | locus YAL021C, strain ccr4, hits give low values 0.99 | locus YAL026C, strain drs2, hits give low values 0.951 | locus YAL030W, strain snc1, hits give low values 1.02 | locus YBL061C, strain skt5, hits give low values 1.02 | locus YBR009C, strain hhf1, hits give low values 1.02 | locus YBR023C, strain chs3, hits give low values 1.02 | locus YBR171W, strain sec66, hits give low values 1.04 | locus YBR229C, strain ROT2, hits give low values 0.992 | locus YBR231C, strain swc5, hits give low values 1.03 | locus YBR279W, strain paf1, hits give low values 1.02 | locus YCL011C, strain gbp2, hits give low values 1.02 | locus YCL016C, strain dcc1, hits give low values 1.01 | locus YCL029C, strain bik1, hits give low values 0.989 | locus YCL061C, strain MRC1, hits give low values 1.02 | locus YCL069W, strain vba3, hits give low values 1.02 | locus YCR088W, strain abp1, hits give low values 1.02 | locus YDL005C, strain med2, hits give low values 1.02 | locus YDL035C, strain GPR1, hits give low values 0.985 | locus YDL040C, strain nat1, hits give low values 1.01 | locus YDL074C, strain BRE1, hits give low values 0.933 | locus YDL101C, strain DUN1, hits give low values 0.985 | locus YDL134C, strain PPH21, hits give low values 0.979 | locus YDL185W, strain tfp1, hits give low values 0.974 | locus YDL192W, strain arf1, hits give low values 0.998 | locus YDR001C, strain nth1, hits give low values 1.01 | locus YDR069C, strain doa4, hits give low values 1.01 | locus YDR101C, strain arx1, hits give low values 0.988 | locus YDR150W, strain NUM1, hits give low values 1.01 | locus YDR159W, strain sac3, hits give low values 1.03 | locus YDR162C, strain NBP2, hits give low values 0.991 | locus YDR195W, strain ref2 1.13 | locus YDR297W, strain sur2, hits give low values 1.01 | locus YDR318W, strain mcm21, hits give low values 0.974 | locus YDR334W, strain swr1, hits give low values 1.02 | locus YDR335W, strain msn5, hits give low values 1.02 | locus YDR388W, hits give low values 0.966 | locus YDR392W, strain spt3, hits give low values 1.07 | locus YDR502C, strain sam2, hits give low values 0.99 | locus YEL003W, strain gim4, hits give low values 0.988 | locus YEL037C, strain rad23, hits give low values 1.01 | locus YEL061C, strain CIN8 (second series), hits give low values 1.02 | locus YEL061C, strain CIN8, hits give low values 0.994 | locus YER015W, strain faa2, hits give low values 1.03 | locus YER016W, strain bim1, hits give low values 1.02 | locus YER110C, hits give low values 0.999 | locus YER111C, strain swi4, hits give low values 1.03 | locus YER155C, strain BEM2 (second series), hits give low values 1.04 | locus YER155C, strain BEM2, hits give low values 0.99 | locus YER167W, strain BCK2, hits give low values 0.997 | locus YFR010W, strain ubp6, hits give low values 0.985 | locus YGL078C, strain dbp3, hits give low values 0.986 | locus YGL086W, strain mad1, hits give low values 0.991 | locus YGL167C, strain pmr1, hits give low values 1.03 | locus YGL173C, strain kem1, hits give low values 1.03 | locus YGL227W, strain vid30, hits give low values 1.02 | locus YGL240W, strain doc1, hits give low values 1.03 | locus YGL248W, strain PDE1, hits give low values 0.995 | locus YGL253W, strain hxk2, hits give low values 1.02 | locus YGR078C, strain PAC10, hits give low values 0.958 | locus YGR135W, strain pre9, hits give low values 0.944 | locus YGR229C, strain SMI1, hits give low values 0.911 | locus YGR252W, strain gcn5, hits give low values 0.917 | locus YHR013C, strain ard1, hits give low values 1.04 | locus YHR027C, strain rpn1, hits give low values 1.05 | locus YHR030C, strain SLT2, hits give low values 0.983 and 1 | locus YHR079C, strain IRE1 (second series), hits give low values 0.985 | locus YHR079C, strain IRE1, hits give low values 0.993 | locus YHR094C, strain hxt1, hits give low values 0.993 | locus YHR129C, strain ARP1, hits give low values 0.989 | locus YHR142W, strain chs7, hits give low values 1.01 | locus YHR200W, strain rpn10, hits give low values 0.988 | locus YIL066C, strain RNR3, hits give low values 0.972 | locus YIL073C, strain SPO22, hits give low values 0.991 | locus YIL125W, strain kgd1, hits give low values 0.996 | locus YIR030C, strain dcg1, hits give low values 0.989 | locus YJL092W, strain hpr5, hits give low values 1.01 | locus YJL095W, strain BCK1 (second series), hits give low values 1.01 | locus YJL095W, strain BCK1, hits give low values 0.861 and 1 | locus YJL115W, strain asf1, hits give low values 1.01 | locus YJL129C, strain trk1, hits give low values 1.11 | locus YJL134W, strain LCB3, hits give low values 0.992 | locus YJL154C, strain vps35, hits give low values 1.02 | locus YJL164C, strain tpk1, hits give low values 1.02 | locus YJL166W, strain qcr8, hits give low values 1.02 | locus YJL168C, strain set2, hits give low values 0.993 | locus YJL187C, strain SWE1 (second series), hits give low values 0.957 | locus YJL187C, strain SWE1, hits give low values 1.01 | locus YJR043C, strain POL32, hits give low values 1.02 | locus YJR066W, strain TOR1, hits give low values 0.937
